# Measured values as given in PubChem BioAssay (NCI).
# Compounds without any hit were thinned out: in the full panel of roughly 83,000, 20% have a hit.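 96-well plates, one dose, 48 hours. Percent growth reported; active if below 10.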 Active and inactive are the calls of the source.
# Test system: HL-60(TB) leukemia
# Experiment: NCI-60 one-dose screen, 48 h (100 = growth as untreated, 0 = no growth, -100 = all killed)
# Settings: 10 µM unless noted
row,SMILES,growth
1,CCOC(=O)c1sc(NC(=O)COc2cccc(/C=C3\Cc4ccc(Cl)cc4C3=O)c2)nc1C,120% (inactive)
2,Cc1nc2cc(Nc3nc(N4CCCCC4)nc(N4CCOCC4)n3)ccc2n1Cc1ccccc1,75% (inactive)
3,O=C(COc1ccc(/C=C2\Oc3ccccc3C2=O)cc1)Nc1nccs1,-36.2% (active)
4,CCCOc1ccc2c(c1)CC[C@@H]1[C@@H]2CC[C@@]2(C)[C@H]1CC[C@]2(C)O,78.8% (inactive)
5,Cc1occc1-c1n[nH]c(=S)n1N1C(=O)CSC1=S,99.2% (inactive)
6,COc1ccc(/C=C/c2c(C(=O)/C=C/c3cccs3)c(C)nc3ccccc23)cc1,69.6% (inactive)
7,CCn1c(C)nc([N+](=O)[O-])c1Sc1nc(N)nc2nc[nH]c12,50.9% (inactive)
8,CC(C)(C)c1ccc(C(=O)N/N=C/c2ccc(O)cc2O)cc1,5.19% (active)
9,CCCCCCCCCCCCCCCCOc1ccc(C)cc1,134% (inactive)
10,COc1ncnc2[nH]cc(CN3CCN(c4ccc(F)cc4)CC3)c12,101% (inactive)
11,CCCCCCCC/C=C\CCCCCCCCOc1ccccc1CC(=O)NCC[N+](C)(C)C,67% (inactive)
12,COc1ccc(C2CC(c3ccc4c(c3)OCO4)=Nc3c(N)ncnc3N2)cc1 (centres undefined),99.3% (inactive)
13,Cc1ccc(C(=O)c2ccc(CC(=O)NN3C(=O)c4ccccc4C3=O)n2C)cc1,100% (inactive)
14,CCOC(=O)[C@@H](C)C[C@H](Cc1ccccc1)NC(=O)c1csc([C@@H](C[C@H](C(C)C)N(C)C(=O)[C@@H](NC(=O)[C@H]2C[C@H](O[Si](C)(C)C(C)(C)C)CCN2C)C(C)C)OC(C)=O)n1,-36.9% [9.25 µM] (active)
15,COc1ccc(OC)c(/C=C2\Oc3cc(OCCCN4CCCC4)ccc3C2=O)c1,87.5% (inactive)
16,COc1cc(C(=O)Nc2ccc(N(C)C)cc2)cc(OC)c1OC,95.8% (inactive)
17,CC1CCN(CCCCCOc2ccc3oc4ccccc4c(=O)c3c2)CC1,44.6% (inactive)
18,COc1cnc2c(c1)C(=O)c1c-2n(CCCN2CCC(O)CC2)c(=O)c2cc(Cl)ccc12,-35.9% (active)
19,O=C(/C=C/C=C/c1c(C2CC2)nc2ccccc2c1-c1ccc(F)cc1)c1cccs1,-17.5% (active)
20,COCCn1cc(-c2csc(-c3c[nH]c4ccccc34)n2)c2cccnc21,14.1% (inactive)

row,SMILES,growth
1,CN(CCCNC(=O)CCOCCOCCOCCNC(=O)Cc1ccc2ccc3cccc4ccc1c2c34)CCCNc1cc(-c2ccc3ccccc3c2)nc2ccccc12,-77.6% (active)
2,CCCCC[C@H]1CC=C2C(=O)C=C[C@@H]2CC=CCCCC(=O)O[C@@H](CCCCC)CC=C2C(=O)C=C[C@@H]2CC=CCCCC(=O)O[C@@H](CCCCC)CC=C2C(=O)C=C[C@@H]2CC=CCCCC(=O)O1,-32.4% [8.75 µM] (active)
3,CCOC(=O)/C(C#N)=C1/C(=O)Nc2ccccc21,149% (inactive)
4,COc1ccccc1/C=C1\COc2ccc(-c3ccccc3)cc2C1=O,-47.8% (active)
5,C[C@H]1[C@H](C)CC[C@]2(C(=O)O)CC[C@]3(C)C(=CC[C@@H]4[C@@]5(C)C/C(=C/c6cccnc6)[C@H](O)C(C)(C)[C@@H]5CC[C@]43C)[C@H]12,-16.5% [100 µM] (active)
6,Cn1cc(C(=O)NCCC(=N)N)cc1NC(=O)CN=C(N)N,102% (inactive)
7,NS(=O)(=O)c1ccc(N/C=C/C(=O)c2cc3ccccc3oc2=O)cc1,100% (inactive)
8,CCN(CC)CCCC(C)Nc1ccc2ccc(Cl)cc2n1 (centres undefined),101% (inactive)
9,CC(O)COc1ccc(-c2ccccc2)cc1 (centres undefined),102% (inactive)
10,O=C1OC(c2ccccc2)C(O)=C1c1ccccc1 (centres undefined),101% (inactive)
11,COc1ccc2cc(-c3cc(OC)c(OC)c(OC)c3)c(=O)oc2c1,55.3% (inactive)
12,O=C1NC(=O)C2C(=O)NC(=O)C1C21CCc2ccccc21 (centres undefined),117% (inactive)
13,O=C(/C=C/c1cc2ccccc2[nH]c1=O)c1ccc2c(c1)OCO2,79% (inactive)
14,COc1cc(-c2nn(-c3ccccc3)cc2-c2ccnc(NCCNS(=O)(=O)c3ccc(Cl)cc3)n2)ccc1Cl,-35.9% (active)
15,CCCCC(C#N)C(N)=O (centres undefined),93.8% (inactive)
16,CCCCOc1nc2c(C)cccc2cc1C1CNC(=O)c2ccccc2N1 (centres undefined),26.2% (inactive)
17,COc1ccc(OC)c([N+](=O)[O-])c1C=O,88.2% (inactive)
18,O=c1oc2ccc(Cl)cc2c(=O)n1-c1ccc(F)cc1F,-28.8% (active)
19,CCCCN1CCN(c2ccc3nc(-c4ccc5nc(-c6ccc(OC)c(OC)c6)[nH]c5c4)[nH]c3c2)CC1,-25.1% (active)
